Results on 20 molecules are retold here after PubChem BioAssay (EPA / NIEHS).

As usually defined, the AC50 is the concentration at which the activity in the assay is half-maximal.

SMILES strings stand for the structures. Results filed as inconclusive are left out. The source made the active and inactive calls. Rule for the calls, unless noted: active = hit-call score of the fitted dose curve at least 0.9, where 1 is the maximum; inconclusive = response in the unintended direction; inactive = score below 0.9.

In assay [1] the target is Cytochrome P450 2C19 (Homo sapiens) (UniProt P33261). Kind of assay: NVS_ADME_hCYP2C19: NovaScreen (NVS) CYP450-related Enzyme Activity (ADME) Assay for human CYP2C19 (AID 2283113).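 Note: potency for inhibition seen as loss of fluorescent signal.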 In outline:
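Recombinant insect-cell-expressed enzyme, fluorescent substrate, 1 h after chemical addition, fluorescence intensity. Baseline = acetonitrile vehicle; activity scored as signal loss. Primary HTS single concentration 10 uM, duplicate; actives retested in concentration series.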

Assay [2] has as its target human Phosphoinositide 3-kinase alpha (PI3Ka), PIK3CA (gene 5290) (UniProt P42336). The assay is described as follows: NVS_ENZ_hPI3Ka: NovaScreen (NVS) Enzymatic Assay for human Phosphoinositide 3-kinase alpha (PI3Ka) (AID 2283196). In a few lines:
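Duplicate single-point screen (25 uM), then singleton dose-response (max 50 uM) for compounds meeting the threshold. Cell-free kinase reaction, 1 h; fluorescent mobility-shift readout.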

Assay [3] is described as follows: CCTE_Shafer_MEA_acute_spike_number: CCTE's Neural Acute Assay for Total Number of Spikes, Shafer Lab (AID 2284008; active = hit-call score of the fitted dose curve at least 0.9, where 1 is the maximum; inactive = score below 0.9). In outline: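 Rat cortical cultures, DIV 13/15, 37 C. 40 min baseline rec, cpd 0.03-40 uM, 40 min post-dose rec. Band-pass 300-5000 Hz, spike threshold 8x rms; % change in spike count per well, DMSO neg ctrl, loss-of-signal fit.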
The target of assay [4] is Estrogen receptor (Homo sapiens) (UniProt P03372). The assay is described as follows: OT_ER_ERaERa_1440: Odyssey Thera (OT) 24-hour HEK293T Protein-Complementation Assay for Estrogen Receptor-alpha/-alpha Homodimer (AID 2283349).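 Note: hits raise fluorescence above DMSO for agonists and antagonists alike.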 In a few lines: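 Stably transfected HEK293T; ERα LBD homodimer PCA. 24 h dosing, fluorescence intensity read, gain-of-signal vs DMSO.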
Sequence of Estrogen receptor (Homo sapiens) (P03372 whole entry, looked up, the tested form may be a part): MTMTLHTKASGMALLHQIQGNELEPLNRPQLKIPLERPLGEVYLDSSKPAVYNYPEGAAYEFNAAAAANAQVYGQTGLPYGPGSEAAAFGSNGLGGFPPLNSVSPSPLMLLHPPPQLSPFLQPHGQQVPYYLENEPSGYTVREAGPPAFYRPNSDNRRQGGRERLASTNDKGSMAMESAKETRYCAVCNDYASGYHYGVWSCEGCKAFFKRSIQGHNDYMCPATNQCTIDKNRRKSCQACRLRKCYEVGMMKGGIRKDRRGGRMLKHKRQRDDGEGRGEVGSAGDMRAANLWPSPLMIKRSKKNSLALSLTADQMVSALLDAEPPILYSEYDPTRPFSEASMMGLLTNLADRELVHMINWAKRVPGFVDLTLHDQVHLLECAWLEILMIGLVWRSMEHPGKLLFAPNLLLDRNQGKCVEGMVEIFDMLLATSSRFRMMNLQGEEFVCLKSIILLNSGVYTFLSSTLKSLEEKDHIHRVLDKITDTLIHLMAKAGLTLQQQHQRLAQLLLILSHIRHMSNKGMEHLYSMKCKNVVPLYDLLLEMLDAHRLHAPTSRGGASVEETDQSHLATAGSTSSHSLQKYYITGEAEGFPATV
Assay [5] has the same target. Kind of assay: OT_ER_ERaERa_0480: Odyssey Thera (OT) 8-hour HEK293T Protein-Complementation Assay for Estrogen Receptor-alpha/-alpha Homodimer (AID 2283351).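 Note: rise in fluorescence from reassembled reporter fragments on ERα LBD homodimer in nucleus or whole cell.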 In outline:
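Read-out: fluorescence intensity rise relative to DMSO, nuclear for agonists, nuclear plus cytoplasmic for antagonists. Construct is the ERα LBD (aa 310-547) homodimer fragment-complementation pair, stably expressed in HEK293T; exposure 8 h.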

Assay [6] has as its target Estrogen receptor (Homo sapiens) + Estrogen receptor beta (Homo sapiens) (UniProt P03372+Q92731). Kind of assay: OT_ER_ERaERb_1440: Odyssey Thera (OT) 24-hour HEK293T Protein-Complementation Assay for Estrogen Receptor-alpha/-beta Homodimer (AID 2283356).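 Note: heteromer of ER alpha and ER beta binding domains; hits raise reporter fluorescence and both agonists and antagonists give an increase.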 In outline:
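Readout: mean fluorescence intensity in nucleus (agonists) or nucleus plus cytoplasm (antagonists), read by laser scanning cytometer after 24 h compound exposure of HEK293T cells carrying ERα/ERβ LBD fragment-complementation constructs; DMSO baseline.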

The target in assay [7] is Estrogen receptor (Homo sapiens) (UniProt P03372). The assay is described as follows: OT_ERa_GFPERaERE_0480: Odyssey Thera (OT) 8-hour HeLa Transcription Induction Assay for Estrogen Receptor (AID 2283381; active = hit-call score of the fitted dose curve at least 0.9, where 1 is the maximum; inactive = score below 0.9). In outline:
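GFP-ERE reporter, HeLa, 8 h exposure. Readout: fluorescence microscopy, high-content image analysis. Fit direction positive vs DMSO negative control.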

Assay [8] shares this target. The assay is described as follows: OT_ERa_GFPERaERE_0120: Odyssey Thera (OT) 2-hour HeLa Transcription Induction Assay for Estrogen Receptor (AID 2283382). In outline:
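Fluorescence microscopy read-out: inducible fluorescent protein reporter in HeLa cells, imaged 2 h post-dose. Signal increase over DMSO negative control fitted as single primary endpoint via high content image analysis.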

For assay [9], the target named is bovine Estrogen Receptor (ER), ESR1 (gene 407238) (UniProt P49884). The assay is described as follows: NVS_NR_bER: NovaScreen (NVS) Nuclear Receptor Binding Assay for bovine Estrogen Receptor (ER) (AID 2283345).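 Note: actives lower the bound radioligand count which means they displace the ER ligand.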 In a few lines:
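Bovine uterine membranes; tritiated or iodinated radioligand; competitive displacement; 18 h; scintillation read; DMSO negative control; 25 uM duplicates, then concentration series for actives.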

Assay [10] addresses Androgen Receptor/SRC-1 Co-activator, AR (gene 367) (UniProt P10275). Kind of assay: OT_AR_ARSRC1_0960: Odyssey Thera (OT) 16-hour HEK293T Protein-Complementation Assay for Androgen Receptor/SRC-1 Co-activator (AID 2283353).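 Note: actives raise the signal above DMSO so potency reflects increased AR and SRC-1 complex.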 In outline: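 Readout: 488 nm nuclear-to-cytoplasmic fluorescence ratio from imaging of at least 400 cells per image, 16 h post-dose. Reporter is Venus YFP complementation between AR and SRC-1 fusions, stably expressed in HEK293T; activity scored upward relative to DMSO.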

For assay [11] the target is unchanged. Kind of assay: OT_AR_ARSRC1_0480: Odyssey Thera (OT) 8-hour HEK293T Protein-Complementation Assay for Androgen Receptor/SRC-1 Co-activator (AID 2283354).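 Note: hits raise the complementation signal above DMSO so AC50 marks enhancers.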 In a few lines:
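After 8 h dosing, stably expressing HEK293T cells with split-Venus AR/SRC-1 fusions were imaged (488, 635nm). The 488nm N/C ratio per image gave the endpoint, analysed in the positive direction against DMSO.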

The target of assay [12] is Agonist Androgen Response Element (ARE), AR (gene 367) (UniProt P10275). Kind of assay: OT_AR_ARELUC_AG_1440: Odyssey Thera (OT) 24-hour CHO-K1 Luciferase Assay for Agonist Androgen Response Element (ARE) (AID 2283379). In outline: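 Luminescence increase above DMSO, read after a 24 h compound treatment of CHO-K1 cells expressing an androgen response element luciferase reporter, gives the single primary endpoint; concentration-response fitting used the positive direction.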
Sequence of Agonist Androgen Response Element (ARE), AR (gene 367) (P10275 whole entry, looked up): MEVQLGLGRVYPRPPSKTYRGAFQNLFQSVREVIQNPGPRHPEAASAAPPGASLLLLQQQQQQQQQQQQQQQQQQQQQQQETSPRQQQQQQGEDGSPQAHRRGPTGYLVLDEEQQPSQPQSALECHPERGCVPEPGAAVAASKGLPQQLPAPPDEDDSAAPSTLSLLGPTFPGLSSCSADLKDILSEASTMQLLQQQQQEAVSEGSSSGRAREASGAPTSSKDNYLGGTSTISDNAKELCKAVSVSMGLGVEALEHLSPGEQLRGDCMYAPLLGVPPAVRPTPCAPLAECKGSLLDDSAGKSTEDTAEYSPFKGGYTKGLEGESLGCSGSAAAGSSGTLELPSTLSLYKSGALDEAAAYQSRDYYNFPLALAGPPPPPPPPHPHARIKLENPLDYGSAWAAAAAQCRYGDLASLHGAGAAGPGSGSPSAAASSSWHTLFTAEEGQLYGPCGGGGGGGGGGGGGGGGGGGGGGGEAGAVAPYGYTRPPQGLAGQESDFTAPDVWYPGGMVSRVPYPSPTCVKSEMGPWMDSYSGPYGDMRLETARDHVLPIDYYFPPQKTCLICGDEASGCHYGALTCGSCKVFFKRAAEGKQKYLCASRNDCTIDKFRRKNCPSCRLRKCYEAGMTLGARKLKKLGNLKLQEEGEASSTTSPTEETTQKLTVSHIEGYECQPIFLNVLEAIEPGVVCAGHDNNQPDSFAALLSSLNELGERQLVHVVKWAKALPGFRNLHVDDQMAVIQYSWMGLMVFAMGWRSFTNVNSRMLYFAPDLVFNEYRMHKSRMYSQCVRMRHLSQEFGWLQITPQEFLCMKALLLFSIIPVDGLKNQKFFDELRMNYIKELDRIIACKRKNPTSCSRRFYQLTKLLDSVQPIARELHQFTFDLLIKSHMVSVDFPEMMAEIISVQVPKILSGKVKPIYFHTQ

For assay [13], the target named is AR (gene 367) (UniProt P10275). Kind of assay: ACEA_AR_antagonist_80hr: ACEA Biosciences xCELLigence Real-Time Cell Analysis on Androgen Receptor Antagonism for Proliferation (AID 2283787).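 Note: 22Rv1 human prostate cancer cells with growth followed by electrical impedance; hits lower the impedance growth signal relative to DMSO.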 In outline: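 Using 22Rv1 cells held in assay medium, we dosed compounds (100 uM maximum final, 1:4 serial, eight points, 0.5% DMSO at top) and recorded cell-electrode impedance; the 80 hr timepoint was analyzed against DMSO.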
Sequence of AR (gene 367) (P10275 whole entry, looked up): as above

For assay [14], the target named is Nucleoli Translocation, AR (gene 367) (UniProt P10275). Kind of assay: UPITT_HCI_U2OS_AR_TIF2_Nucleoli_Agonist: University of Pittsburgh U2OS Androgen Receptor-Transcriptional Intermediary Factor 2 (AR-TIF2) Agonism High Content Imaging Assay for Nucleoli Translocation (AID 2283998). In a few lines: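 RFP-AR / GFP-TIF2 cells; cpds diluted in serum-free medium; single-point screen 20 uM final (0.2% DMSO), actives confirmed in triplicate; conc-response 0.195–50 uM final (0.5% DMSO). Readout: nucleolar red fluorescence, positive direction vs DMSO.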
Sequence of Nucleoli Translocation, AR (gene 367) (P10275 whole entry, looked up): as above

The target in assay [15] is Ratio of Nucleoli Translocation and Cytoplasm, AR (gene 367) (UniProt P10275). The assay is described as follows: UPITT_HCI_U2OS_AR_TIF2_Nucleoli_Cytoplasm_Ratio_Antagonist: University of Pittsburgh U2OS Androgen Receptor-Transcriptional Intermediary Factor 2 (AR-TIF2) Antagonism High Content Imaging Assay for Ratio of Nucleoli Translocation and Cytoplasm (AID 2283999).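 Note: antagonists lower the DHT-driven ratio of nucleolar to cytoplasmic red signal.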 In a few lines:
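Read-out is the ratio of nucleolar to cytoplasmic AR-RFP fluorescence, imaged by high-content microscopy in U2OS cells coexpressing TIF2-GFP. Single-point 20 uM screen, triplicate confirmation, then 0.195–50 uM dose response; activity referenced to DHT baseline.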

Assay [16] shares this target. Kind of assay: UPITT_HCI_U2OS_AR_TIF2_Nucleoli_Cytoplasm_Ratio_Agonist: University of Pittsburgh U2OS Androgen Receptor-Transcriptional Intermediary Factor 2 (AR-TIF2) Agonism High Content Imaging Assay for Ratio of Nucleoli Translocation and Cytoplasm (AID 2284000).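 Note: hits raise the red nucleolar to cytoplasm ratio above vehicle.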 In a few lines:
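Primary screen at 20 uM final (0.2% DMSO), then triplicate confirmation and dose-response from 0.195 to 50 uM final (0.5% DMSO). Cells: U2OS with AR-RFP and TIF2-GFP. Endpoint is the nucleoli/cytoplasm red-fluorescence ratio, gain-of-signal vs DMSO.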

The nature of assay [17]: CCTE_Deisenroth_AIME_384WELL_CTox_Inactive: Cytotoxicity Assessment (CTOX) in CCTE's 384-well Estrogen Receptor Transactivation Assay without AIME metabolic competence (metabolism negative), Deisenroth Lab (AID 2284039).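 Note: cell viability via live-cell protease substrate cleaved to fluorescent probe; cells exposed 24 h to medium preincubated 2 h with alginate-water beads without S9.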 In outline:
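Fluorescence from a live-cell protease substrate, read after 24 h in VM7Luc4E2 cells, indicated viability. Test medium came from a 2 h AIME step without hepatic S9 (alginate-water microspheres); concentrations spanned 0.002 - 200 uM, single technical replicate per run.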

Assay [18] deals with human Dopamine Transporter (DAT), SLC6A3 (gene 6531) (UniProt Q01959). Kind of assay: NVS_TR_hDAT: NovaScreen (NVS) Transporter Assay for human Dopamine Transporter (DAT) (AID 2283374).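 Note: activity means loss of bound radioligand signal relative to DMSO.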 In outline:
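Extracted human SLC6A3 protein incubated 1 h with radioligand and test chemical; bound fraction separated on filters and counted. Single 25 uM duplicate screen preceded concentration-response follow-up; positive and negative controls on every plate.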

The subject of assay [19] is TTR (gene 7276). Kind of assay: CCTE_GLTED_hTTR_0.125uM: CCTE's human Transthyretin (hTTR) Inhibition Assay, with 0.125uM TTR, Great Lakes Toxicology and Ecology Division (GLTED) Lab (AID 2284431; active = hit-call score of the fitted dose curve at least 0.9, where 1 is the maximum; inactive = score below 0.9;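 note: hits lower the fluorescence signal relative to DMSO baseline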). In outline: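 TTR 0.125uM + test chemical, 2 h; ANSA probe displacement; ex 380/em 475 fluorescence; signal loss vs DMSO control.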
Assay [20] can be described thus: CCTE_Deisenroth_AIME_384WELL_CTox_Active: Cytotoxicity Assessment (CTOX) in CCTE's 384-well Estrogen Receptor Transactivation Assay with AIME metabolic competence (metabolism positive), Deisenroth Lab (AID 2284037).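 Note: chemicals first conditioned 2 h by alginate-bound induced rat liver S9 before cells; activity means signal loss indicating cell death.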 In a few lines:
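VM7Luc4E2 breast cells received medium pre-incubated 2 h with chemical over alginate microspheres holding induced male Sprague Dawley rat liver S9; viability read 24 h later by protease-substrate fluorescence. Loss of signal, bidirectional fit, 0.002–200 uM.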

Sequence of Androgen Receptor/SRC-1 Co-activator, AR (gene 367) (P10275 whole entry, looked up, the tested form may be a part): as the sequence (P10275 whole entry, looked up) above
Sequence of Ratio of Nucleoli Translocation and Cytoplasm, AR (gene 367) (P10275 whole entry, looked up): as above
Sequence of Estrogen receptor (Homo sapiens) + Estrogen receptor beta (Homo sapiens) (P03372 whole entry, looked up, the tested form may be a part): as the sequence (P03372 whole entry, looked up, the tested form may be a part) above
Sequence of Estrogen receptor (Homo sapiens) + Estrogen receptor beta (Homo sapiens) (Q92731 whole entry, looked up, the tested form may be a part): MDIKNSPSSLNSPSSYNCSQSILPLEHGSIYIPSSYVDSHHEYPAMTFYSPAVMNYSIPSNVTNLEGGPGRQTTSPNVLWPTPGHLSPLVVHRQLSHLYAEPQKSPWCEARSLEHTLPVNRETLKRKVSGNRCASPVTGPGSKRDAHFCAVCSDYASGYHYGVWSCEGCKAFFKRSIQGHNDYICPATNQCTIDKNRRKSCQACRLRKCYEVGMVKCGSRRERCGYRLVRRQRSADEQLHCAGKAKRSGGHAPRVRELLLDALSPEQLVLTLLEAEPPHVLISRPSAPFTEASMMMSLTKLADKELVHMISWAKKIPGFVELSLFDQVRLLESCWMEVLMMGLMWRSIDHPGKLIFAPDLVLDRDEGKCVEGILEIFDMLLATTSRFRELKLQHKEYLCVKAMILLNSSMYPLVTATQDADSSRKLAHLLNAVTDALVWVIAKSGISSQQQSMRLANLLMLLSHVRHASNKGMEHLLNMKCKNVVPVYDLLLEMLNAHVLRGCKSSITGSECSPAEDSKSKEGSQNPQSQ
Sequence of human Dopamine Transporter (DAT), SLC6A3 (gene 6531) (Q01959 whole entry, looked up): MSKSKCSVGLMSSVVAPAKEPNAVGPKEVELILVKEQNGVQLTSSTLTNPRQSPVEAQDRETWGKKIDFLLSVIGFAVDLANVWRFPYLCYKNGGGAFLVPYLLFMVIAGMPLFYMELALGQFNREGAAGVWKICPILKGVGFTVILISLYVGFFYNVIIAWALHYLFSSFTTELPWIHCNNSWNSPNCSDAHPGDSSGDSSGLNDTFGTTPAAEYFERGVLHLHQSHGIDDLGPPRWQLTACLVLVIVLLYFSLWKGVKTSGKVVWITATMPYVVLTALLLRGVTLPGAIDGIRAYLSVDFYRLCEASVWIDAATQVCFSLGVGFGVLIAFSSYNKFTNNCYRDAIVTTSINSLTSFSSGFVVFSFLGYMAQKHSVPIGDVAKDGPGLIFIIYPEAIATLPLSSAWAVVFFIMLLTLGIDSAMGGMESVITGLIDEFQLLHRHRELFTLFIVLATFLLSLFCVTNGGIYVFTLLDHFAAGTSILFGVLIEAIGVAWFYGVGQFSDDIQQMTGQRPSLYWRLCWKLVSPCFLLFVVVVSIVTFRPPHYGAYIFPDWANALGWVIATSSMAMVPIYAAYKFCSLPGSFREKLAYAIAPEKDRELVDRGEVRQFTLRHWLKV
Sequence of bovine Estrogen Receptor (ER), ESR1 (gene 407238) (P49884 whole entry, looked up): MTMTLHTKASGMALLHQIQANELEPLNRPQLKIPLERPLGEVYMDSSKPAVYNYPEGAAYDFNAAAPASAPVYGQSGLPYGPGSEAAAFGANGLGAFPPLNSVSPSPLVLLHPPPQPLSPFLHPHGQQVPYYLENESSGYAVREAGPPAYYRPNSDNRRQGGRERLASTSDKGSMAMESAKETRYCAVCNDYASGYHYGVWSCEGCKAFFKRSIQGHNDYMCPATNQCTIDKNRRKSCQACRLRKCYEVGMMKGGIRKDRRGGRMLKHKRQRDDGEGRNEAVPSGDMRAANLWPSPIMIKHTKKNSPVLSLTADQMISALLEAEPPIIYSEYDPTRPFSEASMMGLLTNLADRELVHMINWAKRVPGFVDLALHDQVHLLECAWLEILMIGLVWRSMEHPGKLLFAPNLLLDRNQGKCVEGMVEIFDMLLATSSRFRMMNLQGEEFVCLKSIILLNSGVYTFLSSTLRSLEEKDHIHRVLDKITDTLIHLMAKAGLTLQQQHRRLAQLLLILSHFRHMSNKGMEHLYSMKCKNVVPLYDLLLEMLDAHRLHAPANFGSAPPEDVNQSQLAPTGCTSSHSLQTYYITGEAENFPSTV
Sequence of human Phosphoinositide 3-kinase alpha (PI3Ka), PIK3CA (gene 5290) (P42336 whole entry, looked up): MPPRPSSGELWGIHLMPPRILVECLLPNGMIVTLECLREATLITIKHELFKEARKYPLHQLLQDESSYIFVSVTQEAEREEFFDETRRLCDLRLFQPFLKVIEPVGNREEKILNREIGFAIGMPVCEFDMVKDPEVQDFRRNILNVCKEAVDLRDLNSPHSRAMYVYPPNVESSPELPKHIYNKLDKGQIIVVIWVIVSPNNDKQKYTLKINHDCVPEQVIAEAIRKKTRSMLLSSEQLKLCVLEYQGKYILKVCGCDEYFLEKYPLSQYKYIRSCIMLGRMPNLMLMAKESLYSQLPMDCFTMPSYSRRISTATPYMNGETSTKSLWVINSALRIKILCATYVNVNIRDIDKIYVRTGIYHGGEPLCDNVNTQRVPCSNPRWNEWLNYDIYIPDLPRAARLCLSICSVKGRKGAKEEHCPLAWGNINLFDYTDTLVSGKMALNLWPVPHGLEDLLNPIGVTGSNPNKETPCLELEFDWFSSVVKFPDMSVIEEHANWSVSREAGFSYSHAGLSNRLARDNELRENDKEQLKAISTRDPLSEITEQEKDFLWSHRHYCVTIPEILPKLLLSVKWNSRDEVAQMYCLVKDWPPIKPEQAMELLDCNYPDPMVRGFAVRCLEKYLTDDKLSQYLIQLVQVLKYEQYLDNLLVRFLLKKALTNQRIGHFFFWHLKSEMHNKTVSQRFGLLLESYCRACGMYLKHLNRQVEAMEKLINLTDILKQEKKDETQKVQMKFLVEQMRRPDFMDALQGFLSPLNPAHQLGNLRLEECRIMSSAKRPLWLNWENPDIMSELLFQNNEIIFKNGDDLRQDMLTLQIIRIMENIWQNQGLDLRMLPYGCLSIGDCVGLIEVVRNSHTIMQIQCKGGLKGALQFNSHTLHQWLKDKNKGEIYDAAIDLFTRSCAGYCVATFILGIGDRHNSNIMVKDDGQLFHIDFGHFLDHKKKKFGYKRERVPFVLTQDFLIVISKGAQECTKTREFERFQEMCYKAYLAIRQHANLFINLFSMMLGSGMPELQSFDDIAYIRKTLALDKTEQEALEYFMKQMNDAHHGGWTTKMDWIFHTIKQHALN

For the molecule `CC(Cc1ccc(C(C)(C)C)cc1)CN1C[C@@H](C)O[C@@H](C)C1` (stereo partly specified), the AC50 in [1] was 6.83 µM (active).
For `O=c1c2ccccc2c(=O)c2c1cc(Cl)c1[nH]c3c([nH]c12)c(Cl)cc1c(=O)c2ccccc2c(=O)c13`, the AC50 in assay [2] was 4.37 µM (active). For the same molecule, the molecule was classed as inactive in assay [3].
As for `CCOC(=O)NC(=S)Nc1ccccc1NC(=S)NC(=O)OCC`, the concentration at half-maximal activity (AC50) in assay [1] is 2.84 µM (active).
For the molecule `O=P(O)(Oc1ccccc1)Oc1ccccc1`, the molecule was classed as inactive in assay [4], in [5], in assay [6], in assay [7] and in assay [8].
As to `c1ccc(P(c2ccccc2)c2ccccc2)cc1`, the molecule was classed as inactive in assay [9] and in assay [4]. Also, the AC50 in [5] is 60.6 µM (active); in [6] it was 64.4 µM (active); in [7] it was 84.1 µM (active); in assay [8], 17 µM (active).
For the molecule `CCCC=NO`, the molecule was classed as inactive in assay [4], in assay [5], in assay [6], in assay [7] and in assay [8].
Take `C[C@]12CCC(=O)C(O)=C1CC[C@@H]1[C@@H]2CC[C@]2(C)C(=O)CC[C@@H]12`: the result in assay [9] was inactive.
Turning to `O=C(NCNC(=O)NC1C(=O)NC(=O)N1CO)NC1C(=O)NC(=O)N1CO` (stereo unspecified), the call in [10], in [11], in assay [12], in assay [13], in assay [14] and in [16] was inactive. In addition, the AC50 in [15] was 50 µM (active).
In the case of `O=CNC(N1CCN(C(NC=O)C(Cl)(Cl)Cl)CC1)C(Cl)(Cl)Cl` (stereo unspecified), the half-maximal activity concentration (AC50) in assay [1] was 5.96 µM (active). Further, the molecule was classed as inactive in assay [4], in [5], in assay [10], in [11], in [6] and in [12]. Besides, the call in assay [7], in assay [8], in assay [13], in assay [14], in assay [15] and in assay [16] was inactive.
Take `CN(C)N`: the molecule was called inactive in [10], in assay [11], in [12], in assay [13], in assay [14] and in assay [15]. Moreover, the outcome in assay [16] and in assay [17] was inactive.
Turning to `CC(C)(C)C(O)C(Oc1ccc(-c2ccccc2)cc1)n1cncn1` (stereo unspecified), the AC50 in assay [18] was 13.4 µM (active).
With `Nc1ccc(-c2ccc(N)c(N)c2)cc1N`, in assay [2], the molecule was called inactive.
Take `Oc1cc(Cl)ccc1Cl`: the AC50 in assay [19] is 1.17 µM (active).
As to `C[C@]12CC[C@H](O)C[C@H]1CC[C@@H]1[C@@H]2C[C@@H](O)[C@]2(C)[C@@H](C3=CC(=O)OC3)CC[C@]12O`, the AC50 in assay [18] was 40.9 µM (active).
For the molecule `CC(C)(c1cc(Cl)c(O)c(Cl)c1)c1cc(Cl)c(O)c(Cl)c1`, the AC50 in [1] was 0.992 µM (active); in assay [2], 3.45 µM (active); in assay [20], 159 µM (active); in assay [17], 153 µM (active); in assay [19], 0.0355 µM (active). In assay [18], the molecule was classed as inactive.
For `Cc1ccccc1CCl`, in assay [2], the molecule was called inactive.
As to `O=[N+]([O-])c1cc(C(F)(F)F)c(Cl)c([N+](=O)[O-])c1Cl`, the molecule was called inactive in assay [9].
Take `CNC(=N[N+](=O)[O-])NCC1CCOC1` (stereo unspecified): the result in assay [20] was inactive.
Turning to `c1ccc(Nc2ccc3ccccc3c2)cc1`, in assay [18], the AC50 is 13 µM (active).
Turning to `C=COCCCl`, the molecule was classed as inactive in assay [14], in [15] and in [16].
